# From PubChem BioAssay (NCATS)
# Results filed as inconclusive are left out. A call without a number means that no potency is given here. Calls of active or inactive are those of the source. Calls follow the shape of the dose curve; as a rule, active = well fitted cell-killing curve with a large enough effect; inconclusive = small, poorly fitted or top-dose-only effect, or effect the other way; inactive = flat fitted curve, though single readings scatter.
# Tested on: Tov-21-G
# Experiment: Primary qHTS to identify gynecologic anti-cancer compounds using libraries of approved drugs and bioactive compounds (AID 1345084); also: nearly all actives have a fitted effect of over 55% in size
# Settings: Gynecologic cancer cell panel viability, ATPlite luminescence, 48 h; series mostly up to 57.5 µM
# Method in brief: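 Cells, 1,000 per well, were allowed to settle for 16 h at 37 C before compound addition. Five concentrations were tested for 48 h, and viability was read by ATPlite luminescence after 15 min at room temperature.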
# Potency is read from the fitted curve at half-maximal effect.
row,SMILES,Potency
1,COc1ccccc1OCCNCC(O)CCOc1cccc2[nH]c3ccccc3c12 (centres undefined),inactive
2,O=C1COC2(CCN(S(=O)(=O)c3ccc(-c4ccc5cccnc5c4)cc3)CC2)CN1C1CC1,inactive
3,CC(C)c1ccc(NC(=O)Cn2cnc3c2c(=O)n(C)c(=O)n3C)cc1,inactive
4,CC(C)(C)C1CCN(C(=O)n2ncc(C(O)(c3ccccc3)c3ccccc3)n2)CC1,inactive
5,COc1ccc(NC(=O)c2ccc(C(=N)N(C)C)cc2)c(C(=O)Nc2ccc(Cl)cn2)c1,inactive
6,CC(C)=CCC/C(C)=C/COCC1OC(n2ccc(=O)[nH]c2=O)C(O)C1O (centres undefined),inactive
7,CCOc1cc(C(C)(C)C)ccc1C1=NC(C)(c2ccc(Cl)cc2)C(C)(c2ccc(Cl)cc2)N1C(=O)N1CCN(CCCS(C)(=O)=O)CC1 (centres undefined),15.8 µM (active)
8,CC(C)(C)NC(=O)[C@H]1CC[C@H]2[C@@H]3CC[C@H]4NC(=O)CC[C@]4(C)[C@H]3CC[C@]12C,inactive
9,COc1ccc(-c2cnc3c(-c4cccc5ncccc45)cnn3c2)cc1,inactive
10,CCOC(=O)c1cnn(-c2ccccc2)c1NC(=O)c1cc2nc(-c3ccco3)cc(C(F)(F)Cl)n2n1,inactive
11,C=C(C)C(=O)OC1CC2(C)OC(=CC2=O)C(=C)CC2OC(=O)C(=C)C12 (centres undefined),4.47 µM (active)
12,C[C@]12CC[C@@H]3c4ccc(O)c(O)c4CC[C@H]3[C@@H]1CCC2=O,inactive
13,Cc1cc2c(F)c(Oc3ncnn4cc(OCC(C)OC(=O)C(C)N)c(C)c34)ccc2[nH]1 (centres undefined),inactive
14,COc1c(C(O)CC(C)C)ccc2c1C(=O)OCc1cc(C)cc(O)c1O2 (centres undefined),inactive
